These results are taken from PubChem BioAssay.

Assay [1] concerns Plasmodium falciparum Sir2 (PF13_0152, Sir2A). The assay can be described thus: pfSir2 binders on small-molecule microarrays, primary screen, biochemical, small-molecule microarray, 635 nm fluorescence (AID 1098).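 Further: score merges spot fluorescence intensity with its signal-to-noise ratio.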 As to conditions: small-molecule microarray binding, fluorescence 635 nm; higher = more signal.
Assay [2] is described as follows: small-molecule microarray binders of probe aDKK1, primary screen, biochemical, biotinylated probe, 635/667 nm fluorescence (AID 1099).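 Further: score merges 667nm spot fluorescence with signal to noise across triplicate slides; reference of the scale not given here.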 As to conditions: higher = more signal.
The nature of assay [3]: small-molecule microarray binders of probe aCHRDL2, primary screen, biochemical, biotinylated probe, 635/667 nm fluorescence (AID 1100). As to conditions: higher = more signal.
Assay [4] can be described thus: splicing luciferase reporter signal modulators, primary screen, spliceosome inhibition project, cell-based, HEK293, splice +/- reporter (AID 1101).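 Further: HEK293 cells carrying a splicing-competent luciferase reporter gene; test concentration not given here.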 As to conditions: luminescence, 24 h, higher = more signal, called active from +8 up or from −8 down.
Assay [5] concerns the target Fibroblast growth factor 10 (Homo sapiens) (UniProt O15520). The assay can be described thus: FGF10 binders on small-molecule microarrays, primary screen, biochemical, small-molecule microarray, 635 nm fluorescence (AID 1102). As to conditions: FGF10 binding, fluorescence 635 nm, higher = more signal.
Assay [6] deals with glycogen synthase kinase-3 (GSK3A per assay name; protocol says GSK3B). The assay can be described thus: GSK3 binders on small-molecule microarrays, primary screen, biochemical, small-molecule microarray, 635 nm fluorescence, GSK3A (AID 1103). Further: the record names both GSK3A and GSK3B. As to conditions: small-molecule microarray binding, fluorescence 635 nm; higher = more signal.
In assay [7] the target is Epidermal growth factor receptor (Homo sapiens) (UniProt P00533). As to the kind of experiment: EGFR binders on small-molecule microarrays, primary screen, biochemical, small-molecule microarray, 635 nm fluorescence (AID 1104).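 Further: score merges 667 nm emission intensity with spot signal to noise over triplicate slides.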 As to conditions: EGFR binding, higher = more signal.
Epidermal growth factor receptor (Homo sapiens), sequence (P00533 whole entry, looked up): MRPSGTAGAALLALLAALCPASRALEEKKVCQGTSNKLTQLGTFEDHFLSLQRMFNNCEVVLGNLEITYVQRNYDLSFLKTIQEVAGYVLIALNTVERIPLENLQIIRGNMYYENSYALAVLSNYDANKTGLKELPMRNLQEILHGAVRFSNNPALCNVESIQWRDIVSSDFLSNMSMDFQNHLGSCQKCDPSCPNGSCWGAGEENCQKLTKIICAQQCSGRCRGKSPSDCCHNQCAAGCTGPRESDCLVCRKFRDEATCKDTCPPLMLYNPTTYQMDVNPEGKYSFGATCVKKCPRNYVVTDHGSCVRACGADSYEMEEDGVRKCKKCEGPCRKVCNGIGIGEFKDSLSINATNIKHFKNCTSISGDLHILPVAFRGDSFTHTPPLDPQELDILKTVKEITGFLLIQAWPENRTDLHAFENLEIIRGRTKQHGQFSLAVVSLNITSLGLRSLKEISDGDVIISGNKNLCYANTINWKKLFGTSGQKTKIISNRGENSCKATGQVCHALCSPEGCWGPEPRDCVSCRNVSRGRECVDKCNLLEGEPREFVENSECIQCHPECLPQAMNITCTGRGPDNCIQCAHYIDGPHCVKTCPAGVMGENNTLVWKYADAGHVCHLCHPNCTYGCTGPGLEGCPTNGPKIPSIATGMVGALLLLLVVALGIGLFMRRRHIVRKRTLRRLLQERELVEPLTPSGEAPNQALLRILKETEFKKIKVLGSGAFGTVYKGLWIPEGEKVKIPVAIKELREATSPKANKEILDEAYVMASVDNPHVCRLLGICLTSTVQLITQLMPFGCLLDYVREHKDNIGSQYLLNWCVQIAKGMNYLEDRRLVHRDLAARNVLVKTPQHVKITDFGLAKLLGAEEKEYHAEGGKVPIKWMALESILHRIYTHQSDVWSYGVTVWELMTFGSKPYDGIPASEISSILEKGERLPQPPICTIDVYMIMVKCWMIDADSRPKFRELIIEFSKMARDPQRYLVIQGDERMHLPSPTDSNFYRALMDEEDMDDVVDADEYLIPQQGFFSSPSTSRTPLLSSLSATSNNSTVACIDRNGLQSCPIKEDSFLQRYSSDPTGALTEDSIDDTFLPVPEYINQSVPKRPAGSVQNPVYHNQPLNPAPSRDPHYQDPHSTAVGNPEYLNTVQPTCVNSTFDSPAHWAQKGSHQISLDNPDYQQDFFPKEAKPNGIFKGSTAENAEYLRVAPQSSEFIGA
In assay [8] the target is Follistatin-related protein 3 (Homo sapiens) (UniProt O95633). The assay can be described thus: FSTL3 binders on small-molecule microarrays, primary screen, biochemical, small-molecule microarray, 635 nm fluorescence (AID 1105).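 Further: score merges emission near 667 nm and signal to noise per printed spot across three slides.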 As to conditions: FSTL3 binding, higher = more signal.
Follistatin-related protein 3 (Homo sapiens), sequence (O95633 whole entry, looked up): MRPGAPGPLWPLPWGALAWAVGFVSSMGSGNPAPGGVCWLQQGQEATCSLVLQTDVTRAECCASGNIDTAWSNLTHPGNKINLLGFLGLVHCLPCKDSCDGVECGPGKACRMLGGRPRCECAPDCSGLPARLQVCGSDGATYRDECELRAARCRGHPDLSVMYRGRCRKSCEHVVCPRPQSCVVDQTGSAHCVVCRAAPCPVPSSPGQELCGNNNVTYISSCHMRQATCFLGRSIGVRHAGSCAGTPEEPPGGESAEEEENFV
Assay [9] has as its target Dickkopf-related protein 1 (Homo sapiens) (UniProt O94907). The assay can be described thus: DKK1 binders on small-molecule microarrays, primary screen, biochemical, small-molecule microarray, 635 nm fluorescence scan (AID 1106).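 Further: score merges emission near 667 nm with signal to noise over three replicate slides.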 As to conditions: DKK1 binding, higher = more signal.
Assay [10] concerns Inhibin beta A chain (activin A). The assay can be described thus: INHBA (activin A) binders on microarrays, primary screen, biochemical, small-molecule microarray, 635 nm fluorescence scan (AID 1107).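 Further: mouse activin A protein probed at 4.33 µg/mL on printed slides; score merges bound-protein fluorescence near 667 nm with spot signal-to-noise.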 As to conditions: small-molecule microarray binding, higher = more signal.

Calls of active or inactive are those of the source.

Dickkopf-related protein 1 (Homo sapiens), sequence (O94907 whole entry, looked up): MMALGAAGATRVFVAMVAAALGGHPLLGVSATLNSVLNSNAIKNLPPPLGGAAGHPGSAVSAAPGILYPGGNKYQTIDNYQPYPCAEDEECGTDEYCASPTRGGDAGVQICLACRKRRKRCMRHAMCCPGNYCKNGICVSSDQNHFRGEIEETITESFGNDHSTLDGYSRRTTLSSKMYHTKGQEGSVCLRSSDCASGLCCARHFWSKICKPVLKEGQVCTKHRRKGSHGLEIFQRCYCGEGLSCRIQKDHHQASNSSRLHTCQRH
Fibroblast growth factor 10 (Homo sapiens), sequence (O15520 whole entry, looked up): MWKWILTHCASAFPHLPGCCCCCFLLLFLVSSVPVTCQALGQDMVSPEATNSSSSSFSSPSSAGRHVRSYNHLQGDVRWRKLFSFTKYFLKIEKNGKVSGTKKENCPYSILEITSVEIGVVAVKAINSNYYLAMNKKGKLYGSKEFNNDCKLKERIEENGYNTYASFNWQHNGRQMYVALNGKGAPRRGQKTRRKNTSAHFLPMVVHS

Take `Cn1cccc1C(O)C1C=CC2C(=O)N(c3ccccc3)C(=O)C2N1Nc1ccccc1` (stereo not given): the composite z-score in assay [1] came out at 1.19; in assay [2], 0.966; in [3], 1.04; in [5], 1.3; in assay [6], 1.27; in assay [7] it was 0.671. Further, the composite z-score in [8] was determined as 1.41; in [9], 0.456; in assay [10] it was 0.865. In addition, the z-score in assay [4] is -0.441 (inactive).

Regarding `CCCCC(=C=CC[C@H](O)c1ccc(OCCO)cc1)CCO`, the composite z-score in assay [1] was 0.69; in assay [2], -0.194; in [3], 0.208; in [5] it was 0.0655; in assay [6], -0.686; in assay [7], -0.709. The composite z-score in assay [8] was -0.24; in [9], -0.704; in [10], 0.817. Also, in assay [4], the z-score was -0.0149 (inactive).

With `Oc1ccc2cc[n+](Cc3cc4c(cc3Br)OCO4)cc2c1`, the composite z-score in assay [1] was -1.19; in [2] it was 0.144; in [3] it was 0.452; in assay [5], -0.633; in assay [6], -1.16; in [7], -0.243. Besides, the composite z-score in assay [8] was -0.456; in [9] it was -0.14; in [10] it was 0.398. The z-score in assay [4] is -0.95 (inactive).

On to `CCCC[C@@H](O)C1=C(COc2ccccc2)C[C@H]2C(=O)N(Cc3ccccc3)C(=O)[C@H]2[C@H]1CO`, for which the composite z-score in [1] was 0.146; in assay [2] it was -0.302; in [3] it was -0.195; in assay [5], 0.574; in assay [6] it was -0.0802; in assay [7], 0.357. Moreover, the composite z-score turned out to be 0.78 in [8], 0.638 in [9] and 0.526 in assay [10]. Further, the z-score in assay [4] was -0.249 (inactive).

On to `Cc1ccc(C(C)CC(O)C2C=CC3C(=O)N(c4ccccc4)C(=O)C3N2Nc2ccccc2)o1` (stereo not given), for which the composite z-score in assay [1] worked out at 0.844; in assay [2], 1.01; in assay [3], 0.693; in assay [5], 0.981; in assay [6], 1.28; in assay [7] it was 0.554. Further, the values for the composite z-score in assay [8], in assay [9] and in [10] were 1.2, -0.174 and 0.843, respectively. In addition, the z-score in [4] is -0.392 (inactive).

With `CN(C)C(=O)[C@]1(CCC(=O)OC(C)(C)C)N=C(c2ccc(OCCCO)cc2)O[C@@H]1c1ccccc1CN=[N+]=[N-]`, the composite z-score in [1] was 1.45; in assay [2], -0.594; in [3], 1.08; in assay [5], 0.518; in assay [6], 0.7; in assay [7], 0.195. Besides, the values for the composite z-score in assay [8], in [9] and in [10] were 0.47, -0.396 and 0.418, respectively. Also, the z-score in [4] is -0.561 (inactive).

`[N-]=[N+]=Nc1ccccc1C[C@]1(C(=O)N2CCOCC2)COC(c2ccc(OCCCO)cc2)=N1`: the composite z-score in [1] is 1.6; in assay [2], 0.399; in assay [3] it was 0.948; in [5], 0.613; in assay [6], 1.33; in [7], -0.262. Also, the results for the composite z-score in assay [8], in assay [9] and in [10] were 0.634, -0.259 and 0.959, respectively. Also, in assay [4], the z-score was -0.59 (inactive).

Take `NCCCCCNC(=O)[C@H]1C[C@H]2C(=O)N3CCC[C@H]3C(=O)N2[C@H]1c1cccc(OCCO)c1`: the composite z-score in assay [1] was 0.685; in assay [2], 0.583; in [3], 1.1; in assay [5], 0.68; in assay [6], 0.703; in assay [7] it was -0.525. The composite z-score in assay [8] is -0.515; in assay [9] it was -0.331; in [10] it was 0.896. The z-score in assay [4] is 0.125 (inactive).

On to `O=C(c1ccccc1)N1C(=O)[C@]2(Cc3ccccc31)N=C(c1ccc(OCCCO)cc1)O[C@@H]2c1ccccc1`, for which the composite z-score in [1] was 1.2; in [2], -0.0088; in assay [3], 0.339; in assay [5], 1.42; in assay [6], 1.31; in assay [7], 0.0998. Also, the values for the composite z-score in [8], in assay [9] and in assay [10] were 0.554, 0.405 and 0.0538, respectively. The z-score in assay [4] was -0.936 (inactive).

Regarding `CO[C@H]1O[C@H](CO)[C@@H](OC(=O)Nc2ccc(Br)cc2)[C@@H]2OC(=O)[C@@H](Cc3ccccc3)C/C=C/C[C@H](Cc3ccccc3)C(=O)O[C@@H]12`, the composite z-score in assay [1] is 0.939; in assay [2], -0.139; in [3] it was 0.265; in assay [5], 0.767; in assay [6], 0.602; in [7], -0.265. For the same molecule, the composite z-score in [8] is -0.0749; in assay [9], -0.0375; in assay [10], 0.517. The z-score in assay [4] is -0.913 (inactive).

Consider `C=C[C@H](C)[C@H](OC(=O)Nc1ccc(SC)cc1)c1ccc(OCCO)cc1`, for which the composite z-score in assay [1] amounted to 1.12; in assay [2], 0.157; in assay [3] it was 0.916; in [5], 0.515; in [6], 0.394; in assay [7], 0.183. In addition, the composite z-score stood at 0.42 in [8], 0.148 in assay [9] and 0.081 in [10]. For the same molecule, the z-score in assay [4] was -3.34 (inactive).

For the molecule `CCCCCCc1nc(Cc2cc(OC)c(OC)c(OC)c2)cc2c1[Si](C(C)C)(C(C)C)OC2`, the composite z-score was 0.209 in assay [1]; -0.227 in [2]; -0.623 in assay [3]; 0.124 in assay [5]; -0.195 in assay [6]; 0.192 in assay [7]. The composite z-score in assay [8] came to 0.494; in assay [9], 0.5; in [10], 0.881. In addition, the z-score in assay [4] is -0.393 (inactive).
